# Test results as given in ChEMBL document CHEMBL4513216, “Probing the Open Global Health Chemical Diversity Library for Multistage-Active Starting Points for Next-Generation Antimalarials” (ACS Infect Dis, 2020).
# In all, about 68,000 compounds went through this assay and about 2,700 (4%) showed an effect of 50% or more. The sample holds strong results, similar compounds and a random draw of the others, so the mix is not that of the screen.
# System: Plasmodium berghei
# Assay: Screen against P. berghei liver stage (PbLuc), transformed with Luciferase, at 2uM
# Type: functional, HepG2
# Conditions: tested at 2 uM
row,Compound,INHIBITION
1,Cc1cc(C2CCCN(CCc3ccccn3)C2)n[nH]1 (stereo unspecified),-12.48%
2,CCC[C@@H]1CN(c2ncnc3sccc23)C[C@H]1NS(C)(=O)=O,46.58%
3,CC(C)(C)Oc1ccc(CN)c(C(F)(F)F)c1,50.01%
4,Cc1cc(C)c2c(c1)C(CC(=O)O)C(=O)N2 (stereo unspecified),52.38%
5,CN(Cc1n[nH]c2c1CCCC2)c1cc(N2CCOCC2)nc(N)n1,-32.88%
6,c1ccn(Cc2nnc3n2CCCN(c2cnccn2)C3)c1,-11.68%
7,Oc1nc(-c2cnccn2)nc2c1CCN(Cc1ccccn1)C2,19.47%
8,CCc1ccc(CNc2ccccc2CN2CCC(O)CC2)o1,-10.29%
9,Cc1ccc(CN[C@@H]2CO[C@H](CNS(=O)(=O)c3ccccc3)[C@H]2O)cc1,-6.18%
10,COC(=O)c1sc2cccc(F)c2c1CNC(=O)C1CCCO1 (stereo unspecified),50.3%
11,O=C1CC2(CCN(Cc3ccco3)C2)CN1c1ccc2c(c1)OCO2 (stereo unspecified),14.06%
12,COc1cccc(CC(=O)N2CCC(NCc3c[nH]nc3C)CC2)c1,55.06%
13,c1cnc(N2CC3(CCN(Cc4cccnc4)C3)C2)nc1,52.91%
14,O=C(c1cc(-c2ccco2)nc2c(Cl)cccc12)N1CC[C@H]2CNC[C@H]21,53.98%
15,CCCc1n[nH]c(C2CN(C(=O)c3ccc[nH]3)CCO2)n1 (stereo unspecified),-70.51%
16,NC(=O)CCC1CCCN(Cc2cnc(N3CCCCC3)nc2)C1 (stereo unspecified),44.23%
17,CCc1ccc(OCCn2cccn2)cc1,-3.72%
18,CC(C)N(CCC#N)C(=O)c1cnc(-c2ccc3c(c2)OCO3)s1,37.87%
19,O=C(c1cc(C2CC2)on1)N1C[C@@H]2COC[C@]2(COc2cccnc2)C1,22.68%
20,CN(C)CC1(O)CCCN(c2nc(-c3ccccc3)no2)CC1 (stereo unspecified),76.6%
21,Cc1ncsc1C(=O)N1CCN(CCC(C)C)CC1,71.95%
22,Cc1[nH]ccc1C(=O)N(C)C1CC(=O)N(Cc2ccccc2)C1=O (stereo unspecified),30.59%

row,Compound,INHIBITION
1,Cc1nccn1-c1nccnc1C1CCCN(C)C1 (stereo unspecified),1.75%
2,Cc1ncc(CNCC(=O)NC2CCCCC2)n1-c1ccccc1,21.97%
3,O=C1CC[C@@H]2[C@@H](CCN2C(=O)c2ccsc2)N1Cc1ccncc1,37.48%
4,O=C(c1ccco1)N1CCCC2(CN(Cc3ccsc3)CCO2)C1 (stereo unspecified),-26.14%
5,N#Cc1cccc(N2CCCC3(CCC(=O)N(C4CCCC4)C3)C2)n1 (stereo unspecified),-11.07%
6,COc1ncccc1C(=O)N1CCn2c(COCC3CC3)cnc2C1C (stereo unspecified),30.38%
7,CN(C)c1cc(C(=O)NCC2(c3cccc(F)c3)CCOCC2)ccn1,15.38%
8,CC1(C)[C@@H]2CC=C(CN3CCCn4nc(C(=O)O)cc4C3)[C@H]1C2,-17.07%
9,Cc1cccc(C)c1OCCC(=O)N1CCC(c2nncn2C)CC1,-1.56%
10,CCN(CC)CCN(C)c1nc(-c2ccc(Cl)cc2)nc2c1CNC2,81.59%
11,CNC(=O)CN1C(=O)CCC12CCCN(CCc1ccccc1)C2 (stereo unspecified),0.2%
12,CCOc1cccc2c1OCC(=O)N(c1ccc3c(c1)OCO3)C2,25.73%
13,CCS(=O)(=O)c1ccccc1N1CCC(NC2CCCC2)CC1,27.47%
14,Cn1ccc(CN2CCCC23CCN(Cc2cccc(F)c2)CC3)n1,1.81%
15,Cc1ccc(NC(=O)C2CSCN2C(=O)c2cnccn2)c(C)c1 (stereo unspecified),51.21%
16,CCCNC(=O)CN1CCOC(c2ccc(Br)cc2)C1 (stereo unspecified),15.82%
17,COCCN(Cc1ccncc1)C(=O)C1COc2ccccc2C1 (stereo unspecified),33.9%
18,O=C(NCCNc1ccccn1)Nc1cc(C(F)(F)F)c[nH]c1=O,-20.82%
19,CN(C)c1cc2c(nn1)CCN(C(=O)C1Cc3ccccc3O1)C2 (stereo unspecified),11.24%
20,O=C(c1ccc(-c2nc[nH]n2)cc1)N1CCOC(C(F)(F)F)C1 (stereo unspecified),50.91%
21,CCc1noc(C(C)N2CCC(C(=O)Nc3cnn(CC)c3)CC2)n1 (stereo unspecified),-56.72%
22,CC1CCCN(c2ccccc2OCC(=O)NC2CCOCC2)C1 (stereo unspecified),19.59%

row,Compound,INHIBITION
1,COc1cccc2c1OCC(CNC(=O)Cn1ccnc1C)C2 (stereo unspecified),50.32%
2,N#Cc1cccnc1NCc1cccc(C(=O)NCC2CCCCO2)c1 (stereo unspecified),27.85%
3,CCC[C@@H]1CN(Cc2c[nH]c(CC3CCCC3)n2)C[C@H]1C(=O)O,5.93%
4,CN(CCCOc1ccc(F)cc1)Cc1nc2c(cnn2C)c(=O)[nH]1,-45.72%
5,COc1ccccc1OCC(=O)N1C[C@@H]2CN(C)CCO[C@@H]2C1,32.04%
6,CCOC(=O)c1n[nH]cc1CN1CCOC(Cc2ccc(F)cc2)C1 (stereo unspecified),-142.94%
7,COc1nc2c(cc1C(=O)N1C[C@@H](N)C[C@H]1C(=O)NC(C)C)CCC2,63.17%
8,CCN(CC)c1ccc(NS(=O)(=O)c2cnn(C(C)C)c2)cn1,3.17%
9,Cc1nnc(SCCC(=O)N(C)Cc2ccc(F)cc2Cl)[nH]1,52.98%
10,CN(Cc1ccsc1)C(=O)c1cccc(F)c1,14.82%
11,Clc1cncc(NCc2cccc(COC3CCOCC3)c2)n1,-0.39%
12,C[C@@H]1CN(Cc2ccc(-c3ccncc3)cc2F)CC(C(N)=O)O1 (stereo partly specified),-11.35%
13,COCc1ncc(CN2CCC3(CCC(=O)N(CC(C)O)C3)CC2)cn1 (stereo unspecified),-40.15%
14,CCC1c2ccsc2CCN1C(=O)NCc1cccnc1N(C)C (stereo unspecified),8.5%
15,COc1nc2c(cc1C(=O)NCCCc1nnc(N)s1)CCC2,38.32%
16,COc1cccc(CN2CCCC(c3cc(C(N)=O)[nH]n3)C2)c1 (stereo unspecified),54.99%
17,CC(C)OCCC(=O)NCCC(=O)N1CCN(c2ccccn2)CC1,-8.63%
18,Cc1n[nH]c(C)c1C1CCCN1C(=O)c1cc(Br)c[nH]1 (stereo unspecified),56.21%
19,Cc1nc(C2CCCN(C(=O)CCCn3cccn3)C2)sc1C (stereo unspecified),15.67%
20,O=C(CCN1CCOC1=O)Nc1cnn(-c2ccccc2Cl)c1,51.46%
21,O=C(Cn1cccn1)N1CCc2[nH]nc(-c3ccc4c(c3)OCO4)c2C1,37.41%
22,COc1cccc2ccc(CN3CCN(c4cccnc4)CC3)nc12,-18.81%
